{"source": "PubChem BioAssay (NCI)", "note": "“And” between values parts separate entries of the source, which are not always exact repeats. Equal values may be shown once. About 83,000 compounds went through this panel and 20% of them were active in at least one assay; those are over-represented in the sample as a whole.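 Note: values are percent growth. 100 is the growth of untreated cells, values between 100 and 0 indicate rising inhibition; between -100 and 0 indicates cell death.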 The source made the active and inactive calls. Rule for the calls: active = growth percent below 10; inactive = the rest."}
{"system": "MDA-MB-468 breast", "experiment": "NCI-60 one-dose screen, 48 h (100 = growth as untreated, 0 = no growth, -100 = all killed)", "details": "10 µM unless noted"}
{"compound": "O=C(CC1(O)C(=O)Nc2ccccc21)c1ccc(C(=O)NCC2CCC3(CC2)OOC2(CCCCC2)OO3)cc1", "note": "(stereo not given)", "growth": "53.7% (inactive)"}
{"compound": "OC1CCCCC1N1CCC(c2ccccc2)CC1", "note": "(stereo not given)", "growth": "116% (inactive)"}
{"compound": "O=C1CN=C(c2ccc(Cl)cc2)c2sccc2N1", "growth": "104% (inactive)"}
{"compound": "CCN(CC)CCOC(=O)C(OC(C)C)(c1ccccc1)c1ccccc1", "growth": "95.1% (inactive)"}
{"compound": "O=C1NC(=O)C(O)(C2(O)C(=O)NC(=O)NC2=O)C(=O)N1", "growth": "99.8% (inactive)"}
{"compound": "Cc1cc(NC(=O)/C=C/c2ccc([N+](=O)[O-])cc2)ccc1S(=O)(=O)F", "growth": "114% (inactive)"}
{"compound": "Nc1ccc2c(c1)Cc1cc(Br)ccc1-2", "growth": "85.2% (inactive)"}
{"compound": "COc1ccc2c(c1)NC1=C(C(=O)OC1)C2c1cc(OC)c(OC)c(OC)c1", "note": "(stereo not given)", "growth": "-16.3% (active)"}
{"compound": "Cc1cc(N(CCCl)CCCl)ccc1/C=N\\NC(=O)c1cccnc1", "growth": "-30.4% (active) and -38.6% (active)"}
{"compound": "COC1CC2C=C(C)/C=C/C=C/C(=O)NC(c3ccccc3)C/C=C/CCC(O)CC(=O)C2=C1O", "note": "(stereo not given)", "growth": "-50.7% (active)"}
{"compound": "CC1(C)N=C(N)N=C(N)N1c1cccc(C(=O)Nc2cccc(S(=O)(=O)F)c2)c1", "growth": "94.6% (inactive)"}
{"compound": "Clc1ccc(CO/N=C(\\Cn2ccnc2)c2ccc(Cl)cc2Cl)c(Cl)c1", "growth": "-24.5% (active)"}
{"compound": "COC(=O)N[C@H]1CCc2c(Br)c(OC)c(OC)c(OC)c2-c2ccc(SC)c(=O)cc21", "growth": "-23.7% (active)"}
{"compound": "CC1=C2C(=C[C@@](C)(C=O)[C@@H]2O)C(=O)[C@](C)(O)C12CC2", "growth": "-66.7% (active)"}
{"compound": "C[C@]12CC[C@H]3[C@@H](CCC4=CC(=O)CC[C@@H]43)[C@@H]1CC[C@@H]2OC(=O)N(CCCl)N=O", "growth": "-22.1% (active)"}
{"compound": "CN1CC(=O)N(O)C1(C)c1cccnc1", "note": "(stereo not given)", "growth": "94.8% (inactive)"}
{"compound": "CN1CCCCC1C(C)(O)c1ccccc1", "note": "(stereo not given)", "growth": "102% (inactive)"}
{"compound": "COC(=O)[C@H](Cc1ccccc1)NC(=O)c1csc([C@@H](C[C@H](C(C)C)N(C)C(=O)[C@@H](NC(=O)[C@H]2CCCCN2C)C2CC2)OC(C)=O)n1", "growth": "-3.15% (active)"}
{"compound": "COC(=O)[C@H](Cc1ccccc1)NC(=O)c1csc([C@@H](C[C@H](C(C)C)N(C)C(=O)[C@@H](NC(=O)[C@H]2CCCN2C)C2CC2)OC(C)=O)n1", "growth": "-5.59% (active)"}
{"compound": "CN[C@]1(c2ccccc2Cl)CCCC[C@H]1NCCCN1CCN(C)CC1", "growth": "85.2% (inactive)"}
{"compound": "Nc1nnnc2nc[nH]c12", "growth": "-11.9% (active)"}
{"compound": "Oc1ccccc1OB(Oc1ccccc1O)N(CCCl)CCCl", "growth": "84% (inactive)"}
{"compound": "C[C@@H]1C[C@@H]([C@H](O)CC2CC(=O)NC(=O)C2)C(=O)[C@@H](C)C1", "growth": "9.5% (active)"}
{"compound": "CN(C)c1ccc(N)cc1", "growth": "98% (inactive) and 5.01% (active)"}
{"compound": "CC1(C)N=C(N)N=C(N)N1c1ccc(OCCCCNC(=O)Nc2cccc(S(=O)(=O)F)c2)c(Cl)c1", "growth": "40.9% (inactive)"}
{"compound": "CCN(CC)c1ccc2c(c1)OC(N)=C(C#N)C2c1cc(OC)c2c(c1)OCO2", "note": "(stereo not given)", "growth": "-9.24% (active)"}
{"compound": "C[C@]12C[C@H](c3ccoc3)OC(=O)[C@H]1CC[C@@]1(C)[C@@H]2[C@H]2C=C[C@]1(O)C(=O)O2", "growth": "105% (inactive)"}
{"compound": "O=C1C2C(C(=O)[N]1[Hg][c]1ccccc1)C1(Cl)C(Cl)=C(Cl)C2(Cl)C1(Cl)Cl", "note": "(stereo not given)", "growth": "-72.7% (active)"}
{"compound": "COc1ccc2c(c1)c(-c1nc(-c3c[nH]c4ncccc34)cs1)cn2CCCCN1CCCCC1", "growth": "-75.6% (active)"}
{"compound": "CC(C)CCC1(CCCl)C(=O)NC(=O)NC1=O", "growth": "90.1% (inactive)"}
{"compound": "C/C(=N/OC(=O)N(C)C)c1ccc(Cl)cc1Cl", "growth": "114% (inactive)"}
{"compound": "CC1=C(CCCNS(C)(=O)=O)C2=C(C)C3(CC3)[C@@](C)(O)C(=O)C2=C1", "growth": "-80.9% (active)"}
{"compound": "CCC[CH2][Sn]([CH2]CCC)([CH2]CCC)[O]c1ccc(Cl)cc1Cl", "growth": "-98.7% (active)"}
{"compound": "CC(C)(NC(=O)O[C@@H]1CN2CCC1CC2)c1csc(-c2ccc(F)cc2)n1", "growth": "85.2% (inactive)"}
{"compound": "CC(=O)O[C@H](C[C@H](C(C)C)N(C)C(=O)[C@@H](NC(=O)[C@H]1CCCCN1C)C(C)C)c1nc(C(=O)N[C@@H](Cc2ccccc2)C[C@H](C)C(=O)O)c(CCOCc2ccccc2)s1", "growth": "1.12% (active)"}
{"compound": "Nc1cc2nc3ccccc3nc2cc1N", "growth": "-11.9% (active)"}
{"compound": "O=C(CCCCCCC(=O)Nc1ccc(N(CCCl)CCCl)cc1)NO", "growth": "-64.2% (active)"}
{"compound": "ClCCN(CCCl)c1ccc(/C=C\\c2ccnc3ccccc23)cc1", "growth": "46.1% (inactive)"}
{"compound": "Cc1c(C)c(N)c(C)c(C)c1N", "growth": "61.7% (inactive)"}
{"compound": "COCC1OC2OC3C(COC)OC(OC4C(COC)OC(OC5C(COC)OC(OC6C(COC)OC(OC7C(COC)OC(OC8C(COC)OC(OC1C(O)C2O)C(O)C8O)C(O)C7O)C(O)C6O)C(O)C5O)C(O)C4O)C(O)C3O", "note": "(stereo not given) (tested in a mixture with another compound)", "growth": "105% (inactive)"}
